A selection: hits, their analogues and other compounds. The true share with any hit is near 10%.
PNC assembly inh: perinucleolar compartment assembly inhibition | hit rate 3.1% among 140,000 | PC3M PTB-GFP, PNC prevalence imaging, 16 h; stronger effect = lower value | activity change (PNC), negative = inhibition, % at 10 µM;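 active = readout at or below -70, meaning at least 70% loss of cells showing the perinucleolar compartment, a nuclear body marking cancer cells; inconclusive = readout between -30 and a set limit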;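 note: plate controls were DMSO wells for no effect and camptothecin positive control wells for full effect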
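PC3M cells stably expressing PTB-GFP, 750–1000 cells/well, treated 16 h at 37 °C with compound (23 nl of library stock), in duplicate. After paraformaldehyde fixation and Hoechst stain, imaged at 20x; PNC prevalence scored by image analysis.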
12-hLO inh: inhibitors of human 12-lipoxygenase (ALOX12). P18054. purified 12-hLO, xylenol orange hydroperoxide absorbance. Potency, µM (series often up to 57.1 µM), for inactives: at the top dose activity change, negative = inhibition, usual class: inhibitors. hit rate 0.12% among 150,000. AID 1452; active = well fitted inhibition curve with a large enough effect; inconclusive = small, poorly fitted or top-dose-only effect; note: potency is the fitted concentration of half-maximal effect; nearly all actives have a fitted effect of over 55% in size
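Xylenol orange chromogenic assay: hydroperoxide from 12hLO oxidises Fe(II), giving red-shifted Fe(III)-XO absorbance. Conditions: 150 nM enzyme, 40 uM arachidonic acid, 25 mM Hepes pH 7.0, 0.01% Triton X-100, 30 min, room temperature.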
HPGD block: inhibitors of human 15-hydroxyprostaglandin dehydrogenase (HPGD); Potency, µM, for inactives: top-dose activity change, negative = inhibition, hits mostly inhibitors; purified HPGD, NADH fluorescence kinetic, PGE2 substrate; P15428; hit rate 4.3% among 150,000; note: potency is the fitted concentration of half-maximal effect
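20 nM HPGD preincubated 15 min at room temperature with compound in 50 mM Tris-HCl pH 8, 0.01% Tween 20. Started with 1 mM NAD+ and 30 uM prostaglandin E2; NADH fluorescence (360/450 nm) read 5 times over 30-s intervals, last minus first.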
LMNA splice mod: modulators of lamin A splicing; HeLa LMNA splicing GFP/RFP minigene ratio, 48 h; hit rate 0.01% among 200,000; Potency, µM (series often up to 46.1 µM), inactives show top-dose ratio change, negative = inhibition, hits mostly inhibitors; active = well fitted inhibition curve with a large enough effect in the signal ratio, with a control signal flat, not every such curve was filed as active; inconclusive = small, poorly fitted or top-dose-only effect, or effect the other way, or a change in a side signal; the % refers to the signal ratio; note: potency is the fitted concentration of half-maximal effect
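S3 HeLa stable clones carrying a lamin A-EGFP splicing minigene plus DsRed2 were seeded at 600 cells/well in Opti-MEM with 2% FBS, pin-dosed and incubated 48 h at 37°C. Acumen cytometry (488 nm) gave the GFP/RFP total-intensity ratio.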
ALDH1A1 block: ALDH1A1 (human) enzyme inhibition; P00352; Purified ALDH1A1, NADH fluorescence, propionaldehyde substrate; Potency, µM (titrated, usually from 75.3 µM), for the others: at the highest dose activity, negative = inhibition, usual class: inhibitors; hit rate 7.3% among 220,000;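 note: potency is the fitted concentration of half-maximal effect; plate controls were no enzyme wells and a reference inhibitor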
Target sequence (P00352 whole entry, looked up): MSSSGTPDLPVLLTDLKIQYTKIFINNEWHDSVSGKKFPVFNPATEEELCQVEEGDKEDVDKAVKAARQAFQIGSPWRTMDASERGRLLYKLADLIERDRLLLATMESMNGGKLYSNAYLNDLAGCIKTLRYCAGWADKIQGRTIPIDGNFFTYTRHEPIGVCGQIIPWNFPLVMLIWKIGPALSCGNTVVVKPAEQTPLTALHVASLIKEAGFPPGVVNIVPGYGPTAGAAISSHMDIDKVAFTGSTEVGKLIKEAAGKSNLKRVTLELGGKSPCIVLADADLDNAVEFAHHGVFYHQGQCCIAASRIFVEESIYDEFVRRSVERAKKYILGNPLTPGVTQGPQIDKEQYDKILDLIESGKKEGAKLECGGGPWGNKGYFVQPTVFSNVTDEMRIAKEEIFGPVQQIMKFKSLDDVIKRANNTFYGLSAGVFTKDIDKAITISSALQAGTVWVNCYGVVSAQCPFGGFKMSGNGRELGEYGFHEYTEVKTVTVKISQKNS
Numbers without * were called inactive; ? = inconclusive; . = no result shown; [ ] = remark or other dose. Unless noted, calls come from the whole dose curve; as a rule, active = well fitted inhibition curve with a large enough effect (not every such curve was filed as active); inconclusive = small, poorly fitted or top-dose-only effect, or another doubt; inactive = no such curve, though single readings can be large or run the other way. Unless noted, % is set by controls: 0 for no effect and ±100 for the full control effect.

SMILES | PNC assembly inh | 12-hLO inh | HPGD block | LMNA splice mod | ALDH1A1 block
Nc1ncnc2c1ncn2[C@H]1O[C@@H](C(=O)O)[C@@H](O)[C@H]1O | . | -2.5%[11.4 µM] | 0.3% | . | 7.2%[13.5 µM]
Cc1ccn2cc(CCNC(=O)CC(C)(C)C)nc2c1 | -100.0* | 1.1% | ? | -11.5% | ?
COc1ccc(-n2c(C)cc(-c3csc(N)n3)c2C)cc1 | 22.8 | -6.3% | -12.5% | -3.2% | 25.1µM*
COc1ccc(N)cc1-n1c(C)ccc1C | . | . | . | ? | 14.1µM*
NC(=O)C1CCN(CC(=O)NC2CCCc3ccccc32)CC1 (configuration not stated) | . | . | . | . | 13.6%
COc1ccc2ncc(S(=O)(=O)c3ccccc3)c(N3CCC4(CC3)OCCO4)c2c1 | 1.7 | -10.5% | 0.0% | ? | 7.94µM*
CC(=O)c1cccc(-n2c(CCC(=O)O)ccc2-c2cccs2)c1 | 52.1 | -15.7% | -9.2% | 7.1% | 7.94µM*
CC(C)(C)c1cnnn1-c1ccc(/C=N/Nc2ccc([N+](=O)[O-])cc2)cc1 | 2.4 | 3.2% | -18.2% | ? | ?
CCCC(C)c1nnc(NC(=O)c2cc(C(=O)OC)cc([N+](=O)[O-])c2)s1 (configuration not stated) | 41.0 | -2.4% | 11.2µM* | 1.0% | 7.94µM*
COc1ccc(S(=O)(=O)NCCN2CCNC2=O)cc1OC | . | . | . | -1.2%[46 µM] | 7.6%
CCN1CCN(C(=O)/C(C#N)=C/c2ccc(OC(F)F)cc2)CC1 | . | . | . | -2.9%[46 µM] | 1.3%
Clc1ccc2[nH]cc(-c3nnnn3-c3ccccc3)c2c1 | 30.6 | -9.3% | -17.0% | -2.1% | ?
CCN(CC)S(=O)(=O)c1ccc(Cl)c(C(=O)NCc2ccccc2Cl)c1 | -12.1 | -6.4% | -5.7% | ? | 7.94µM*
COc1ccc(-n2c(N)c(C(=O)NCc3cccnc3)sc2=S)cc1 | 23.5 | -1.4% | -5.8% | 7.5% | 1.5%
O=C(NCCc1ccc(Cl)cc1)C(=O)NCC(c1ccc2c(c1)OCO2)N1CCOCC1 (configuration not stated) | . | . | . | -8.2%[46 µM] | .
Cc1c(Cl)cccc1NC(=O)c1cnc2sc(N3CCOCC3)nn2c1=O | . | . | . | 6.1%[46 µM] | .
CCOC(=O)C(=O)/C(=C\N(C)C)c1onc(-c2c(F)cccc2Cl)c1C(=O)OC | 29.6 | 2.4% | 10µM* | -9.6% | -11.1%
Cc1ccccc1Cc1c(C)nc2nc(SCC(=O)N(C)c3ccccc3)nn2c1C | . | . | . | 1.9%[46 µM] | .
Cc1cccc(Cc2c(C)nc3nc(SCc4ccccc4C)nn3c2C)c1 | . | . | . | -3.9%[46 µM] | .
Cc1ccc(NC(=S)N(CCN(C)C)Cc2cc3cc(C)cc(C)c3[nH]c2=O)cc1 | -116.4* | 0.1% | -4.3% | -12.1% | 12.8%
O=c1cc(CSc2nnc(Nc3ccccc3)s2)nc2sccn12 | 8.2 | -0.8% | 17.8µM* | -15.7% | -3.1%
CN(C)c1ccc(N=Nc2ccccc2C(=O)OCC(=O)NC2CCCC2)cc1 | -115.2* | -3.9% | . | -15.4% | -8.4%
CCOC(=O)C1C(=O)CC(=O)CC1CC(C)SCC (configuration not stated) | -5.3 | ? | -21.4% | -8.4% | 12.6µM*
CCN1C(=O)/C(=C/c2cn(C)nc2C)SC1=S | 30.3 | -14.7% | -11.6% | 7.6% | 3.98µM*
O=C(O)c1ccc(NS(=O)(=O)Cc2ccccc2)cc1 | . | -1.7%[11.4 µM] | -0.9% | . | -2.9%[13.5 µM]
SMILES | PNC assembly inh | 12-hLO inh | HPGD block | LMNA splice mod | ALDH1A1 block
COC(=O)c1scc(-c2ccc(C)cc2)c1S(=O)(=O)N1CCN(c2ccc(C(C)=O)cc2)CC1 | . | . | . | 2.0%[46 µM] | .
COC(=O)c1ccc(N2CCOCC2)c(NC(=O)Nc2cccc(OC)c2)c1 | ? | -5.0% | ? | -15.6% | 25.1µM*
COC(=O)c1ccccc1NC(=O)Cn1c(-c2nonc2N)nc2ccccc21 | -97.7* | -4.1% | 1.0% | ? | -0.8%
CN1CCN(Cc2nc3c(c(=O)n(C)c(=O)n3C)n2CCCc2ccccc2)CC1 | -18.3 | 9.2% | -23.6% | 5.8% | 5.62µM*
CCC(=O)/C=C1/Sc2ccccc2N1CC | 4.4 | -4.6% | 28.2µM* | -5.6% | 3.55µM*
c1ccc(SCCOCCn2cncn2)cc1 | ? | -4.6% | -1.2% | -0.2% | 28.2µM*
CCOC(=O)c1c(C)oc2cc(Br)c(OC(C)C(=O)OCC)cc12 (configuration not stated) | -100.0* | -7.7% | -23.8% | ? | 0.3%
COC(=O)[C@H](COC(C)(C)C)NC(=O)O[C@@H]1C(=O)c2cc(Br)ccc2O[C@H]1c1cccc(OC)c1 | . | . | -8.8% | . | 10.9%
COc1cccc(N=Nc2c(=O)[nH]n3c(=O)cc(C)[nH]c23)c1 | -7.5 | -12.7% | 14.1µM* | -0.5% | -11.2%
Cc1ccc(O)c(C(CC(=O)NCc2cccnc2)c2ccccc2)c1 (configuration not stated) | . | . | . | . | 16.1%
COc1ccc(S(=O)(=O)N2CCOCC2)cc1NC(=O)CSc1n[nH]c(C(C)C)n1 | . | . | . | . | 25.1µM*
O=C(CSCc1ccc(F)cc1)NC1CCCC1 | -1.2 | -3.4% | -18.9% | 6.9% | -5.2%
CCCn1c(N2CCC(Cc3ccccc3)CC2)nc2c1c(=O)[nH]c(=O)n2C | -18.7 | -16.1% | -7.6% | ? | ?
Cc1nn(-c2ccccc2)c(Cl)c1/C=N\NC(=O)c1cncc(Br)c1 | ? | 1.6% | -8.1% | -9.5% | -13.3%
COCCCNc1ncnc2c1nnn2C | . | . | . | 10.9%[46 µM] | .
COc1cc(/C=N/NC(=O)CCN2CCN(Cc3ccccc3)CC2)cc(OC)c1OC | 14.4 | 3.0% | ? | ? | ?
N#Cc1ccc(CS(=O)(=O)c2nnnn2C2CCCCC2)cc1 | . | . | -2.2% | . | 2.6%
Cc1ccc(NC(=O)CC2SC3=NCCCN3C2=O)c(C)c1 (configuration not stated) | 4.3 | -10.2% | -12.1% | -4.3% | 1µM*
Cc1ccc(Cn2c(CN3CCOCC3)nc3c2c(=O)n(C)c(=O)n3C)cc1 | -100.0* | 12.1% | -15.1% | -7.7% | 10µM*
O=C(C1CC(c2ccc(F)cc2)=NO1)N1CCc2ccccc2C1 (configuration not stated) | 27.6 | -7.3% | 20µM* | -1.8% | -9.7%
CCN=C1S/C(=C\c2cc(OCC)c(O)cc2Br)C(=O)N1CC | ? | -5.6% | -16.0% | ? | 0.891µM*
CC1=NN(Cc2ccccc2)C(=O)C1C(c1ccccc1)C(C#N)C#N (configuration not stated) | 102.3 | -6.1% | 31.6µM* | 11.1% | ?
CCc1nc(-c2ccc(C)c(S(=O)(=O)N3CCN(c4ccc(C(C)=O)cc4)CC3)c2)no1 | . | . | . | 1.9%[46 µM] | .
COc1cccc(N2CCN(CC(=O)Nc3ccc(SC(F)F)cc3)CC2)c1 | -29.1 | 2.5% | . | -20.7% | -4.8%
